High-throughput results (PubChem BioAssay)
IL-1B inflam inh – qHTS for Inhibitors of Inflammasome Signaling: IL-1-beta AlphaLISA Primary Screen | THP-1 LPS/ATP IL-1B secretion, AlphaLISA, 16 h; hits give low values | activity change, % at 57.5 µM | actives 4.7% (n = 360,000) | AID 743279, 2014; in the data active means activity change below about -50%; inconclusive means mostly about -30% to -49%
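Secreted IL-1B measured by AlphaLISA bead assay after 16 h compound exposure of THP-1 cells; compounds (final up to 57.5 uM) added 1 h before LPS (250 ng/mL) and ATP (1.25 mM) stimulation; lower signal means less secretion.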
RORgamma inh – qHTS for inhibitors of ROR gamma transcriptional activity; Nuclear receptor ROR-gamma (Mus musculus), P51450; Drosophila S2 Gal4-RORgamma UAS-luciferase reporter, 20 h; Potency, µM (highest dose often 53.6 µM), for the others: top-dose activity change, negative = inhibition, most hits filed as inhibitors; actives 5.4% (n = 310,000); AID 2551, 2010; further: potency means the concentration at half of the fitted maximal effect; nearly all actives have a fitted effect of over 60% in size
Target sequence (P51450 whole entry, looked up, the tested form may be a part): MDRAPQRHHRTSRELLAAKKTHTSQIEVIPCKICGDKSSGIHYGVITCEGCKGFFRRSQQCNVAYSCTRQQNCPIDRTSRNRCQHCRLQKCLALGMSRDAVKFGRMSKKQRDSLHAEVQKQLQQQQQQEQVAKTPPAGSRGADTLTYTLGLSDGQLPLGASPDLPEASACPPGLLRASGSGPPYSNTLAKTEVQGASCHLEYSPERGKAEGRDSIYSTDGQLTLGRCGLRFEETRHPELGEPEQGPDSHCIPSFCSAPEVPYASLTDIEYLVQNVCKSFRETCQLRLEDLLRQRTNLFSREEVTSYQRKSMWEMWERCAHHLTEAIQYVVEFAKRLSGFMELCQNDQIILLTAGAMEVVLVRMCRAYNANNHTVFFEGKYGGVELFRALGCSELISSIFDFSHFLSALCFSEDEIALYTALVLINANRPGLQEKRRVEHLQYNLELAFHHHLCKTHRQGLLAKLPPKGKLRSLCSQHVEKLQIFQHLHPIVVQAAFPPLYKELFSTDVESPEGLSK
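Using a luciferase readout, inhibitors were identified by reduced reporter activity in Drosophila cells coexpressing a copper-inducible Gal4–ROR gamma fusion and UAS-driven Photinus luciferase, incubated 20 hr after 700 uM copper sulfate.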
TDP1 cell CPT – qHTS for Inhibitors of human tyrosyl-DNA phosphodiesterase 1 (TDP1): qHTS in cells in presence of CPT. chicken DT40 Tdp1-/-;hTDP1 cells + 20 nM CPT, ATP luminescence, 48 h. Potency, µM (top dose mostly 46.2 µM), inactives show at the highest dose activity change, negative = growth inhibition, actives largely listed as inhibitors. actives 12% (n = 420,000). AID 686979, 2013; further: potency means the concentration at half of the fitted maximal effect; nearly all actives have a fitted effect of over 55% in size
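Chicken DT40 Tdp1-/- cells complemented with human TDP1, 400 cells/well, exposed to compounds plus 20 nM camptothecin for at least 48 h at 37 C; viability read as ATP content by CellTiter-Glo luminescence.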
VP16 counter – VP16 counterscreen qHTS for inhibitors of ROR gamma transcriptional activity; Drosophila S2 Gal4-VP16 UAS-luciferase, luminescence, 20 h; Potency, µM (titrated, usually from 53.6 µM), for the others: top-dose activity, negative = inhibition, actives largely listed as inhibitors; actives 3.5% (n = 310,000);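 further: Gal4-VP16 expression switched on by copper sulfate through the metallothionein promoter; potency means the concentration at half of the fitted maximal effect; nearly all actives have a fitted effect of over 50% in size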
LDHA block – qHTS assay for inhibitors of human lactate dehydrogenase; L-lactate dehydrogenase A chain (Homo sapiens), P00338; actives 0.15% (n = 480,000); purified LDHA, NADH/diaphorase-resazurin fluorescence; hits give low values; activity change, % (values are at about 110 or 230 µM); in the data active means activity change below about -30%; inconclusive means mostly about -25% to -30%;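 further: plate controls were DMSO wells for no effect and wells without enzyme for full effect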
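LDH5 2 nM; NADH 0.06 mM, pyruvate 0.2 mM; 200 mM Tris pH 7.4, EDTA, Tween-20; 5 min RT. Detection: diaphorase 0.133 mg/mL + resazurin 37 µM, fluorescence ex540/em590 at 0 and 20 min; normalized to enzyme-free and DMSO wells.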
TDP1 cell noCPT – qHTS for Inhibitors of human tyrosyl-DNA phosphodiesterase 1 (TDP1): qHTS in cells in absence of CPT; actives 15% (n = 420,000); DT40 Tdp1-/- hTDP1 cells, no CPT, ATP luminescence, 48 h; Potency, µM (titrated, usually from 46.2 µM), inactives show at the highest dose activity change, negative = growth inhibition, hits mostly inhibitors; further: potency means the concentration at half of the fitted maximal effect; nearly all actives have a fitted effect of over 55% in size
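Chicken DT40 Tdp1-/- cells complemented with human TDP1, screened without camptothecin (DMSO vehicle only), 400 cells/well. Compounds pin-transferred, cells incubated at 37 °C for at least 48 hr. Growth read as ATP-dependent luminescence (CellTiter-Glo, 30 min at RT).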
Active calls of the source: *; ? = inconclusive; . = no result shown; ! = repeats disagree; [ ] = another dose, or the depositor's remark. Sampled rows, rich in hits. Any-hit rate of the full collection: about 18%. Unless noted, the call rests on the fitted dose curve; in most records, active means well fitted curve in the direction sought with a large enough effect; inconclusive means small, poorly fitted or top-dose-only effect, or another doubt; inactive means no such curve, though single readings can be large; an effect the other way counts as inactive or inconclusive. Unless noted, on the % scale 0 is the no-effect control and ±100 the full control effect.

SMILES	IL-1B inflam inh	RORgamma inh	TDP1 cell CPT	VP16 counter	LDHA block	TDP1 cell noCPT
Cc1nc2cc(-c3ccccc3)nn2c(C)c1CCC(=O)NCCc1ccccc1	.	.	16µM*	.	-7	?
CCc1sc(C(=O)Nc2ccc(NC(C)=O)cc2)cc1C	?	?	0%	18%	-7	-19%
CCOC(=O)c1cnc2ccccc2c1Nc1cccc(C(=O)O)c1	35	1%	2%	2%	-10	-3%
Cn1nc(C(=O)OCC(=O)NC(=O)c2ccc(C(C)(C)C)cc2)c2ccccc2c1=O	.	.	.	.	0	.
O=C(CCc1nnc2n(Cc3ccc(Cl)cc3)c(=O)c3ccccc3n12)N1CCN(c2ccccn2)CC1	.	-2%	21µM*	-3%	-11	21µM*
CC1CCN(c2ccc(NC(=O)C3CCCN3S(=O)(=O)c3ccc(F)cc3)cc2)CC1 (stereo unspecified)	?	.	18µM*	.	2	4.1µM*
Cc1c(C)c2cc(Cl)c(OCC(=O)NCc3ccccn3)cc2oc1=O	.	.	.	.	5	.
Cc1cccc(CNc2ccc(C(CC(N)=O)NC(=O)c3ccccc3)cc2[N+](=O)[O-])c1 (stereo unspecified)	-10	-3%	?	6%	0	?
CCOC(=O)c1ccc(O)c(-n2cc3c(c2-c2ccccc2)c(=O)n(C)c(=O)n3C)c1	23	.	?	.	-4	15µM*
Cc1ccc(NC(=O)CN2CCN(C(=O)CN(C)Cc3cnn(-c4ccccc4)c3)CC2)cc1	.	.	.	.	11	.
CC(C(=O)Nc1ccc(OC(F)F)c(Cl)c1)n1cccn1 (stereo unspecified)	.	.	.	.	14	.
Cc1cc2nn(-c3cccc4ccccc34)nc2cc1N	30	-1%	21µM*	25%	17	18µM*
O=C(CN1CCN(CC(=O)Nc2ccccc2F)CC1)Nc1cccc(F)c1	-10	-1%	-22%	9%	-5	-25%
O=C(COC(=O)c1cc(-c2ccc(Cl)s2)nc2ccccc12)NCc1ccco1	-6	-20%	18µM*	-7%	-1	16µM*
Oc1c(CN2CCCCC2)cc(Br)c2cccnc12	106	4µM*	5.2µM*	1µM*	13	5.2µM*
CCOC(=O)N1CCN(C(C(=O)O)c2c[nH]c3ccc(OC)cc23)CC1 (stereo unspecified)	.	.	.	.	2	.
Cc1ccc(C)c(-n2c(Cc3cc(=O)[nH]c(=O)[nH]3)nnc2SCC(=O)c2ccc(Cl)cc2)c1	.	.	.	.	3	.
CC1=CC(C)(C)N2C(=O)C3(C(C#N)=C(N)OC4=C3C(=O)CCC4)c3c(C)c(C)cc1c32 (stereo unspecified)	-14	26%	-17%	-8%	-18	?
C=CCC(CC=C)(CNC(=O)C(=O)Nc1cc(C)ccc1OC)c1ccc(OC)c(OC)c1	.	.	8.2µM*	.	-1	16µM*
Cc1ccccc1NC(=O)c1sc2c(c1C)C(c1cccs1)CC(=O)N2 (stereo unspecified)	.	.	.	.	2	.
C#CCNC(=O)C[C@@H]1C[C@@]2(C(=O)OC)CC(C)(C)CC=C2N(Cc2ccco2)C1=O	-21	.	17%	.	-5	19%
COCCCn1c(-c2ccc(S(=O)(=O)N3CCOCC3)cc2)csc1=Nc1ccccc1	0	0%	18µM*	5%	-17	15µM*
CN[C@H]1CCc2cc(OC)c(OC)c(OC)c2-c2ccc(N(C)CC(OC)OC)c(=O)cc21	48	-13%	7.3µM*	-14%	8	6.5µM*
COc1ccc(-c2noc(-c3cc4ccc(OC(C)=O)cc4oc3=O)n2)cc1	.	.	.	.	7	.
COC(=O)C1=C(C)NC(=O)/C1=C\c1cc(C)n(-c2ccccc2F)c1C	-114*	-5%	2%	5%	-6	?
SMILES	IL-1B inflam inh	RORgamma inh	TDP1 cell CPT	VP16 counter	LDHA block	TDP1 cell noCPT
O=C(Nc1ccc2c(c1)OCO2)C1Cc2c(-c3ccc4c(c3)OCO4)ccnc2O1 (stereo unspecified)	-2	.	6.5µM*	.	-1	6.5µM*
O=C1CC(C(=O)Nc2ccc(Cl)cc2Cl)n2nc(-c3ccccc3)cc2N1 (stereo unspecified)	.	.	.	.	-9	.
S=C(Nc1ccc(Oc2ccccc2)cc1)NC1CCCCC1	-15	2.2µM*	26µM*	-4%[0.365 µM]	-3	?
O=C(c1ccco1)N1CCN(c2ccc(Cl)cc2)CC1	-21	?	-21%	?	-2	-23%
C/C=C(/C)C(=O)OC1Cc2cc3ccc(=O)oc3cc2OC1(C)C (stereo unspecified)	.	.	.	.	1	.
COc1ccc(CC(=O)NC2CCN(CC(=O)N3CCCc4ccccc43)CC2)cc1OC	30	9%	-22%	-3%	-9	3.7µM*
O=C(Nc1ccc(F)cc1)c1ccc(N2C(=O)CCS2(=O)=O)cc1Cl	.	.	.	.	-20	.
CC1CCN(c2c(S(=O)(=O)c3ccccc3)cnc3cc4c(cc23)OCCO4)CC1	.	.	.	.	15	.
C=CCNC(=O)c1cc(-c2ccncc2)nc2ccccc12	.	.	.	.	0	.
CCOc1ccccc1CNC(=O)Cc1ccc(NC(=O)N2CCCCc3ccccc32)cc1	.	.	12µM*	.	1	9.2µM*
Cc1nc2c(n1C1CCCCC1)C(=O)c1ccccc1C2=O	17	?	21µM*	-16%	27	15µM*
O=C(O)c1ccccc1Nc1ccccc1	9	38%	21µM*!	-1%	-3	?
O=C(O)/C=C/c1cn(-c2ccccc2)nc1-c1cc2ccccc2oc1=O	44	20%	-22%	5%	-8	17%
O=C(c1ccc(S(=O)(=O)c2cccc(Cl)c2)c([N+](=O)[O-])c1)N1CCN(c2ccccn2)CC1	-246*	?	2.6µM*	?	-1	2.3µM*
O=C(O)C/C(=C/c1ccc(Br)cc1)c1nc2ccccc2s1	.	.	.	.	6	.
COc1ccc(S(=O)(=O)c2c(C)c(C)n(CC(C)C)c2NC(=O)C2CCCO2)cc1 (stereo unspecified)	.	.	.	.	3	.
CC(C)COc1ccc(CSCCNC(=S)Nc2ccccc2)cc1	-9	1.1µM*	?	3.2µM*	-1	15µM*
CN1CCN(CCn2c(=S)[nH]c3ccccc3c2=O)CC1	16	-8%	3%	5%	-5	3%
Cc1nc2c(C)cccn2c1/C(O)=C1\C(=O)C(=O)N(CCN(C)C)C1c1ccc(Br)cc1 (stereo unspecified)	.	.	.	.	3	.
Cc1cccc(-c2noc(CCC(=O)Nc3ccccc3)n2)c1	12	-11%	?	-12%	-1	?
c1cncc(CN2CCN(Cc3c[nH]c4ccccc34)CC2)c1	.	.	.	.	3	.
CCOc1c(OC(C)=O)ccc(/C=C/c2ccc3cccc(OC)c3n2)c1[N+](=O)[O-]	5	?	?	-5%	3	16µM*
CC(C)c1ccc(NC(=O)C2CCCN2S(=O)(=O)c2cccc3nsnc23)cc1 (stereo unspecified)	.	.	.	.	3	.
CS(=O)(=O)Nc1cccc(-c2ccc3ncnc(Nc4ccc(F)cc4)c3c2)c1	.	?	18µM*	-1%	.	?
COc1ccc(N2CCN(c3oc(/C=C/c4cc(OC)c(OC)c(OC)c4)nc3C#N)CC2)cc1	.	.	2.9µM*	.	-3	3.7µM*
C1=C[C@@H]2CCN(Cc3ccccc3)Cc3cccc(c32)C1	19	.	-38%	.	1	?
CCCCCCCNC(=O)c1ccc(Nc2ccc(-c3cccc(C)c3)nn2)cc1	.	.	.	.	0	.
